Assay results from PubChem BioAssay (Tox21).
Results filed as inconclusive are left out. Activity calls are given as the source filed them. Unless noted, the call rests on the fitted dose curve; in most records, active means well fitted curve in the direction sought with a large enough effect in the repeat runs; inconclusive means weak or mixed curves; inactive means no such curve, though single readings can be large; an effect the other way counts as inactive or inconclusive.

Key:
[1] = qHTS assay to identify small molecule agonists of the peroxisome proliferator-activated receptor delta (PPARd) signaling pathway - cell viability counter screen (AID 743211); further: nearly all actives have a fitted effect of over 55% in size
Outline: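 Following 5 h plating at 37 C and 5% CO2, PPARd UAS-bla HEK293H cells took up test compounds for 17 h. Viability was quantified by luminescence 30 min after CellTiter-Glo addition at room temperature.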

[2] = target: Peroxisome proliferator-activated receptor delta (Homo sapiens) (UniProt Q03181); assay: qHTS assay to identify small molecule agonists of the peroxisome proliferator-activated receptor delta (PPARd) signaling pathway (AID 743212; calls by dose curve)
Outline: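 Beta-lactamase reporter readout: a ratiometric FRET signal from the LiveBLAzer substrate after 2 h at room temperature. Compound exposure at 37 °C in PPARδ-bla HEK293H cells driven by an upstream activator sequence.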

[3] = qHTS assay to identify small molecule antagonists of the peroxisome proliferator-activated receptor delta (PPARd) signaling pathway - cell viability counter screen (AID 743213); further: nearly all actives have a fitted effect of over 50% in size
Outline: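 CellTiter-Glo was added to PPARd-bla HEK293H wells following 17 h compound treatment in the presence of 300 nM L165041. Luminescence was recorded after 30 min at room temperature.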

[4] = target: Peroxisome proliferator-activated receptor delta (Homo sapiens) (UniProt Q03181); assay: qHTS assay to identify small molecule antagonists of the peroxisome proliferator-activated receptor delta (PPARd) signaling pathway (AID 743215; active means well fitted inhibition curve with a large enough effect in the signal ratio in the repeat runs, not every such curve was filed as active; the % refers to the signal ratio;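 further: cells stimulated with agonist L165041 at 300 nM final during compound exposure; series mostly up to about 62 µM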)
Outline: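 HEK293H GeneBLAzer PPARd UAS-bla reporter cells; cpd + L165041 300 nM final, 17 h 37 C; LiveBLAzer B/G FRET substrate 2 h RT; fluorescence intensity read-out. Antagonist mode.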

[5] = qHTS assay to identify small molecule antagonists of the farnesoid-X-receptor (FXR) signaling pathway - cell viability counter screen (AID 743221; active means well fitted cell-killing curve with a large enough effect in the repeat runs, not every such curve was filed as active; further: nearly all actives have a fitted effect of over 50% in size)
Outline: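 Compound effects on cell number were measured as CellTiter-Glo luminescence in HEK 293T cells expressing FXR-UAS-bla, after 16 h at 37 C with 50 uM CDCA (final).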

[6] = target: Vitamin D3 receptor (Homo sapiens) (UniProt P11473); assay: qHTS assay to identify small molecule agonists of the vitamin D receptor (VDR) signaling pathway (AID 743222; calls by dose curve)
Outline: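 Beta-lactamase reporter readout (LiveBLAzer B/G FRET, 2 h RT) in VDR-bla cells after 16 h compound treatment at 37C, 5% CO2; cells pre-incubated 4 h before pin transfer of DMSO solutions.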

[7] = target: Vitamin D3 receptor (Homo sapiens) (UniProt P11473); assay: qHTS assay to identify small molecule antagonists of the vitamin D receptor (VDR) signaling pathway (AID 743223; active means well fitted inhibition curve with a large enough effect in the signal ratio in the repeat runs, not every such curve was filed as active; the % refers to the signal ratio)
Outline: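 Beta-lactamase activity in VDR-bla cells is measured by FRET substrate fluorescence (2 h, room temperature) after cells spend 16 h at 37C with test compound and 3 nM final 1alpha,25-dihydroxyvitamin D3.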

[8] = qHTS assay to identify small molecule agonists of the vitamin D receptor (VDR) signaling pathway - cell viability counter screen (AID 743224); further: series mostly up to about 63 µM; nearly all actives have a fitted effect of over 50% in size
Outline: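 Cytotoxicity counter screen: VDR-bla cells, 16 h compound exposure at 37C, 5% CO2; CellTiter-Glo luminescence, 30 min RT, same wells as bla read.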

[9] = qHTS assay to identify small molecule agonists of the NFkB signaling pathway (AID 1159509; active means well fitted curve in the direction sought with a large enough effect in the signal ratio in the repeat runs, not every such curve was filed as active; the % refers to the signal ratio; further: series mostly up to about 61 µM)
Outline: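 Agonist activity was read as beta-lactamase-driven FRET change (460 and 530 nm emission, 405 nm excitation) following 1.5 hr substrate loading at room temperature. Beforehand, ME-180 NFkB-bla reporter cells were treated with compounds for 5 hr at 37 C.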

[10] = qHTS assay to identify small molecule agonists of the NFkB signaling pathway - cell viability counter screen (AID 1159515; calls by dose curve; further: series mostly up to about 61 µM; nearly all actives have a fitted effect of over 55% in size)
Outline: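 ME-180 NFkB-bla cells, 2,000/well; overnight attach; compound 5 hr, 37 C/5% CO2; LiveBLAzer substrate 1.5 hr RT; then CellTiter-Glo in same wells, 30 min RT, luminescence read.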

[11] = qHTS assay to identify small molecule agonists of the endoplasmic reticulum stress response signaling pathway (AID 1159516; active means well fitted activation curve with a large enough effect in the signal ratio in the repeat runs, not every such curve was filed as active; the % refers to the signal ratio)
Outline: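 HeLa ESRE-bla reporter line; cpd 5 h, 37 C/5% CO2; LiveBLAzer B/G FRET substrate 2 h RT; ex 405, em 460/530 nm.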

[12] = qHTS assay to identify small molecule agonists of the endoplasmic reticulum stress response signaling pathway - cell viability counter screen (AID 1159517; calls by dose curve;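 further: HeLa cells carrying an ER stress response element beta-lactamase reporter; series mostly up to about 61 µM; nearly all actives have a fitted effect of over 50% in size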)
Outline: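 ESRE-bla HeLa cells (1,500/well) were plated overnight at 37 C and exposed to compounds for 5 hr. After the 2 hr beta-lactamase substrate read, CellTiter-Glo went into the same wells, and luminescence was read after 30 min at room temperature.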

[13] = qHTS assay to identify small molecule antagonists of the retinoid-related orphan receptor gamma (ROR-gamma) signaling pathway - cell viability counter screen (AID 1159520); further: nearly all actives have a fitted effect of over 50% in size
Outline: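 Cytotoxicity was read from cellular ATP (CellTiter-Glo luminescence) after 16 hr at 37 C with 1 uM doxycycline induction. The inducer was added 2 hr after compound transfer to Tet-on ROR gamma CHO cells.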

[14] = target: Nuclear receptor ROR-gamma (Homo sapiens) (UniProt P51449); assay: qHTS assay to identify small molecule antagonists of the retinoid-related orphan receptor gamma (ROR-gamma) signaling pathway (AID 1159521)
Outline: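 Screening format: cell-based luciferase reporter in CHO cells with doxycycline-inducible RORγ. Compound pre-exposure lasts 2 h, doxycycline is 1 uM final, induction runs 16 h at 37 C, and ONE-Glo luminescence is read.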

[15] = qHTS assay to identify small molecule agonists of the AP-1 signaling pathway - cell viability counter screen (AID 1159525; calls by dose curve; further: nearly all actives have a fitted effect of over 55% in size)
Outline: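 Intracellular ATP by Cell Titer Glo luminescence (30 min, RT) in the same ME-180 AP-1-bla wells after the 5 h compound exposure at 37 °C. Normalised to tetra n-octyl ammonium bromide and DMSO controls.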

[16] = qHTS assay to identify small molecule agonists of the AP-1 signaling pathway (AID 1159526; calls by dose curve)
[17] = qHTS assay to identify small molecule agonists of the farnesoid-X-receptor (FXR) signaling pathway - cell viability counter screen (AID 743218); further: nearly all actives have a fitted effect of over 45% in size
Outline: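 Luminescence from CellTiter-Glo, read after 30 min at RT, reports viability of GeneBLAzer FXR-UAS-bla HEK 293T cells treated 16 h with compounds in the wells used for the beta-lactamase reporter.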

[18] = qHTS assay to identify small molecule antagonists of the vitamin D receptor (VDR) signaling pathway - cell viability counter screen (AID 743225); further: nearly all actives have a fitted effect of over 50% in size
Outline: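 In this counter screen, VDR-bla HEK 293T cells receive test compound plus 3 nM final calcitriol for 16 h at 37C. Room-temperature steps of 2 h with the beta-lactamase substrate, then 30 min with CellTiter-Glo, precede the luminescence read.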

[19] = target: Bile acid receptor (Homo sapiens) (UniProt Q96RI1); assay: qHTS assay to identify small molecule agonists of the farnesoid-X-receptor (FXR) signaling pathway (AID 743220; active means well fitted activation curve with a large enough effect in the signal ratio in the repeat runs, not every such curve was filed as active; the % refers to the signal ratio)
Outline: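 FXR-UAS-bla HEK 293T cells carrying a UAS-driven beta-lactamase reporter were plated for 5 h at 37C/5% CO2, then exposed to DMSO-dissolved Tox21 10K compounds for 16 h at 37C. A LiveBLAzer B/G FRET substrate was loaded for 2 h at room temperature before fluorescence reading.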

Measured: Potency

Peroxisome proliferator-activated receptor delta (Homo sapiens), sequence (Q03181 whole entry, looked up): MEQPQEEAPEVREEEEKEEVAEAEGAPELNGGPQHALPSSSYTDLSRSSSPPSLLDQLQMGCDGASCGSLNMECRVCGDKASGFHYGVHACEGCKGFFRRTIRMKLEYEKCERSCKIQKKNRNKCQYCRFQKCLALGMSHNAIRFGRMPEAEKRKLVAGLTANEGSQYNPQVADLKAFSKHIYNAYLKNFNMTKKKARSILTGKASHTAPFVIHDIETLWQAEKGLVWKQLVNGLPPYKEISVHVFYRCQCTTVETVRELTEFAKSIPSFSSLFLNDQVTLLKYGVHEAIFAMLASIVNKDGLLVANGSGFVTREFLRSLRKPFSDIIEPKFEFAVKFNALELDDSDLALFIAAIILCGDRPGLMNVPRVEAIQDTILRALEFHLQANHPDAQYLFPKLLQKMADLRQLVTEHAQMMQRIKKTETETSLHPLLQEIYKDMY
Vitamin D3 receptor (Homo sapiens), sequence (P11473 whole entry, looked up): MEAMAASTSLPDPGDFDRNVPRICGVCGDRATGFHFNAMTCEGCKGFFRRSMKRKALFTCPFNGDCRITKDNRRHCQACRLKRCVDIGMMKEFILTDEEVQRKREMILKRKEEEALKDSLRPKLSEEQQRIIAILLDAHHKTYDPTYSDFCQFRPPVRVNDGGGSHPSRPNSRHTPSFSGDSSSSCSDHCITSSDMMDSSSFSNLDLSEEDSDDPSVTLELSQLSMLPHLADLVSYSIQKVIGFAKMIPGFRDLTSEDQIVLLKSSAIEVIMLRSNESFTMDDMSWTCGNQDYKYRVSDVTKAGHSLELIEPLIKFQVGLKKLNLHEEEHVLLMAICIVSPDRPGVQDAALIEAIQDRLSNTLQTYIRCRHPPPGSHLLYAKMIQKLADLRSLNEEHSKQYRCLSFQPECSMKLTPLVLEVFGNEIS
Bile acid receptor (Homo sapiens), sequence (Q96RI1 whole entry, looked up): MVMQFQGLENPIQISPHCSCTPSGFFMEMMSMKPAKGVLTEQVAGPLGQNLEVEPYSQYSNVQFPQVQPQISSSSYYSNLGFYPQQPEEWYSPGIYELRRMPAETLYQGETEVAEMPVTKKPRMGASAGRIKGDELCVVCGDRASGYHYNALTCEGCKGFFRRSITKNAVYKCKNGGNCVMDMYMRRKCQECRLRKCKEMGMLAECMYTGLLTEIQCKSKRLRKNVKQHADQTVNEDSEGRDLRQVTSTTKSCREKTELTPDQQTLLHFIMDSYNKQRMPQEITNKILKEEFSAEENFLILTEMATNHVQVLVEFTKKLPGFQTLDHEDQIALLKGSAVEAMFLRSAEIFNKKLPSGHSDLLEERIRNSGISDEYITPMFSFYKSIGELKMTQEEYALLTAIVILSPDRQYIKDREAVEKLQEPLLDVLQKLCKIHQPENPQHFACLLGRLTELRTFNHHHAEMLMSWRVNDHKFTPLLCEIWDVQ

C=C[C@@H](C)CCC=C(C)C
not listed: [17] | [18] | [19]
inactive: all other assays above

CC(C)C(=O)Nc1cccc(C(F)(F)F)c1
not listed: [8] | [19]
inactive: all other assays above

Cc1ccccc1C
not listed: [7] | [19]
inactive: all other assays above

CC(=O)Nc1ccc(C)cc1
not listed: [18] | [19]
inactive: all other assays above

COc1cc(C=O)ccc1OC(=O)C(C)C
not listed: [7] | [18] | [19]
inactive: all other assays above

CCOC(=O)CCc1ccccc1
inactive: all assays above

CC1(N)CCC(C(C)(C)N)CC1 (configuration not stated)
not listed: [19]
inactive: all other assays above

CCC(C)N (configuration not stated)
not listed: [5] | [8]
inactive: all other assays above

CCCCCCCCCCCCCCCCCCN(C)C
not listed: [18] | [19]
inactive: all other assays above

NC(Cc1c[nH]c2ccccc12)C(=O)O (configuration not stated)
not listed: [19]
inactive: all other assays above

O=C(O)c1c(Cl)ccc(Cl)c1Cl
not listed: [7] | [18] | [19]
inactive: all other assays above

C1=C\CC/C=C\CC/1
not listed: [8] | [17] | [19]
inactive: all other assays above

CCCC(C)CC (configuration not stated)
not listed: [19]
inactive: all other assays above
